# How the values were obtained:
# Experiment in all cases: DAPPL (digital affinity profiling via proximity ligation, sequencing); 10 mM Tris-HCl pH 7.5, 50 mM NaCl, 1 mM DTT, 4% glycerol, room temperature, 30 min; GST-TFs on glutathione beads, 16-mer random dsDNA library, 0.1% formaldehyde crosslink after washing; high values mean tight binding
# [1] = target: T1, FEV (Homo sapiens, UniProt Q99581 1-238); conditions: protein: recombinant; tags: N-terminal GST; dsDNA, one strand shown
# T1 sequence: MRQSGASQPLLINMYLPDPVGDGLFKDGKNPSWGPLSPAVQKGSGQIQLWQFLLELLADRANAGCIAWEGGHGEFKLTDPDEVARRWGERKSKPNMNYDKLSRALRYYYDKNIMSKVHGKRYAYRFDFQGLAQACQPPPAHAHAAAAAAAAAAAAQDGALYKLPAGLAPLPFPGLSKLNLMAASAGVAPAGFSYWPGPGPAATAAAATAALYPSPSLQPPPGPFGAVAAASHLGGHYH
# Summary of the method: (§1)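 Human transcription factors carrying a GST fusion were produced in yeast, bound to glutathione beads, tagged with DNA barcodes and pooled together with a tag-only sample. Each pool was held with 200 nmole of a random double-stranded 16-mer DNA library in Tris/NaCl/DTT/glycerol buffer for 30 min at room temperature, then washed, crosslinked in 0.1% formaldehyde, proximity-ligated with BsaI/T4 ligase (1 h, 37 °C), PCR-amplified and sequenced on an Illumina NextSeq500. Binding signal is the read frequency of each hexamer for a given factor divided by its frequency in the tag-only sample.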
# [2] = target: ETV5 (Homo sapiens, UniProt P41161 1-510); conditions: protein: recombinant; tags: N-terminal GST; dsDNA, one strand shown
# Chain of ETV5 (P41161 whole entry): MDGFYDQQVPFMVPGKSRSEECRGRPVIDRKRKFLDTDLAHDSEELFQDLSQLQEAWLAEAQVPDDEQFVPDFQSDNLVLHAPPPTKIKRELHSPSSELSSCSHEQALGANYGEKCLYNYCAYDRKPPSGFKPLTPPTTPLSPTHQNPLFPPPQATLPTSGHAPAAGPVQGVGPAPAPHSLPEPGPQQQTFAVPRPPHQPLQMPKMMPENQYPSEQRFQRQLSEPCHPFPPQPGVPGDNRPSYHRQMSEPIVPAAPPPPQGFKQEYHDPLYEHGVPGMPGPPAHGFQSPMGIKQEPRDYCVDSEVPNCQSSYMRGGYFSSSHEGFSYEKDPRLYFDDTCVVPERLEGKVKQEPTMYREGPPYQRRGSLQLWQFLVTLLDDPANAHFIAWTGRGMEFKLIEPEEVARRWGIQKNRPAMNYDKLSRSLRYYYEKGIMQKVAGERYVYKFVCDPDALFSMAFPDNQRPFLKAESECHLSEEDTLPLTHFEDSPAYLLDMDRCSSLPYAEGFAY
# Summary of the method: as §1
# [3] = target: HSF1 (Homo sapiens, UniProt Q00613 1-529); conditions: protein: recombinant; tags: N-terminal GST; chain copies: 3; dsDNA, one strand shown
# Chain of HSF1 (Q00613 whole entry): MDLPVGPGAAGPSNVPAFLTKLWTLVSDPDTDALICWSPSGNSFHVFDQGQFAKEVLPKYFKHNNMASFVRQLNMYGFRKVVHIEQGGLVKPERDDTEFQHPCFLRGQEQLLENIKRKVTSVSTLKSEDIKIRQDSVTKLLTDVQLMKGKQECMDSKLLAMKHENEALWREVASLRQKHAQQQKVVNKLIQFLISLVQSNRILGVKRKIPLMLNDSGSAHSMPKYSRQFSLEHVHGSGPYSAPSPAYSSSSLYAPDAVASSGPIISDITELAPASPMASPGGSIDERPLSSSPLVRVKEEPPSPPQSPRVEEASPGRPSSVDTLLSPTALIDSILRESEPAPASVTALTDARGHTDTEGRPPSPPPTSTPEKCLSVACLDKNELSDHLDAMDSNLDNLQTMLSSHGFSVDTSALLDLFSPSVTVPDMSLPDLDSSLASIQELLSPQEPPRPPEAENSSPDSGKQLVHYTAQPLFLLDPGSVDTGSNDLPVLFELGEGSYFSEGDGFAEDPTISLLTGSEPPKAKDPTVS
# Summary of the method: as §1
# [4] = target: T2, SPIC (Homo sapiens, UniProt Q8N5J4 1-248); conditions: protein: recombinant; tags: N-terminal GST; dsDNA, one strand shown
# T2 sequence: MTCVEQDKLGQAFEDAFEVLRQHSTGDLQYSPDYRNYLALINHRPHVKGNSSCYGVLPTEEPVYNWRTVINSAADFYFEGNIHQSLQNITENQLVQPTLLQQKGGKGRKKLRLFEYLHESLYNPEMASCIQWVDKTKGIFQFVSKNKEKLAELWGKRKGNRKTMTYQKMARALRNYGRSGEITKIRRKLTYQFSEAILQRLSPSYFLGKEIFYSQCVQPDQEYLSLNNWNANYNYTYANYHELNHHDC
# Summary of the method: as §1
# [5] = target: ELF4 (Homo sapiens, UniProt Q99607 1-663); conditions: protein: recombinant; tags: N-terminal GST; dsDNA, one strand shown
# Chain of ELF4 (Q99607 whole entry): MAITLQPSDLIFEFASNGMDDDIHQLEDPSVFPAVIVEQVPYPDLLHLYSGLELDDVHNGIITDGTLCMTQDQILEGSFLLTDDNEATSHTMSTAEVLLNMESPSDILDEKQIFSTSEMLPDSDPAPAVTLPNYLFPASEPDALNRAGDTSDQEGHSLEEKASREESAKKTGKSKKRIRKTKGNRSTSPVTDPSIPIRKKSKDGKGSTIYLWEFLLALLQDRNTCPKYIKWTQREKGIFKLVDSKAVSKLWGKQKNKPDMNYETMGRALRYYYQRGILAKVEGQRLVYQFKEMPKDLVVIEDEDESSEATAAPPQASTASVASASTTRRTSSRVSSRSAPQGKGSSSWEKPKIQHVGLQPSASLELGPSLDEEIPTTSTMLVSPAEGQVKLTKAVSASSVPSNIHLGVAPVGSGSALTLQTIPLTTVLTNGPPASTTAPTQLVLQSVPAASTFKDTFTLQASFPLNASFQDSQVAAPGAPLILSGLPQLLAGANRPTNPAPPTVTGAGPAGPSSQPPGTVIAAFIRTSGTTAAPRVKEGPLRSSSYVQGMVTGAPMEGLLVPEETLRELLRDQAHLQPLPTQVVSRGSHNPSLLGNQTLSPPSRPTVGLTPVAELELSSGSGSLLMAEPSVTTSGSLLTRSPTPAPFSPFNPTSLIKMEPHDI
# Summary of the method: as §1
# [6] = target: T3, ELK4 (Homo sapiens, UniProt P28324-2 1-405); conditions: protein: recombinant; tags: N-terminal GST; dsDNA, one strand shown
# T3 sequence: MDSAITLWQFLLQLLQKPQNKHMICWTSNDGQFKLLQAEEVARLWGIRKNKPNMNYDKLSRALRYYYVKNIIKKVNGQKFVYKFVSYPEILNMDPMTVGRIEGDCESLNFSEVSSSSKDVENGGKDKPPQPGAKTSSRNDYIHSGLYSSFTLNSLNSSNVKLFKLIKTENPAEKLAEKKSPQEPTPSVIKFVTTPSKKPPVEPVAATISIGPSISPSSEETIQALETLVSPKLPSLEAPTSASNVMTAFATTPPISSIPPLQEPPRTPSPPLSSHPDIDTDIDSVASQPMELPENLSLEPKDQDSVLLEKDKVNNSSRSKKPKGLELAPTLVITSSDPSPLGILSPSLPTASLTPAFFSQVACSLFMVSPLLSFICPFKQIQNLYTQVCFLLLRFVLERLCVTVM
# Summary of the method: as §1
# [7] = target: T4, ETV2 (Homo sapiens, UniProt O00321 1-342); conditions: protein: recombinant; tags: N-terminal GST; dsDNA, one strand shown
# T4 sequence: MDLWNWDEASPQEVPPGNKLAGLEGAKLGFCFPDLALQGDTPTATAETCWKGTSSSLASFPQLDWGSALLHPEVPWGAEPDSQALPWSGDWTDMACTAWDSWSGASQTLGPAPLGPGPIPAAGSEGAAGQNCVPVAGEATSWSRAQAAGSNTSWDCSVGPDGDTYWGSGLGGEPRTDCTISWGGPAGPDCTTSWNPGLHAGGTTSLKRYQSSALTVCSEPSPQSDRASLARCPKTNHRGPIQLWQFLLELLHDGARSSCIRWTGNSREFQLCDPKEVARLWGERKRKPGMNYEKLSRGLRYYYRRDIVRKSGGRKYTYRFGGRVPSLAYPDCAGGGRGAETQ
# Summary of the method: as §1
# [8] = target: T5, ELF3 (Homo sapiens, UniProt P78545 1-371); conditions: protein: recombinant; tags: N-terminal GST; dsDNA, one strand shown
# T5 sequence: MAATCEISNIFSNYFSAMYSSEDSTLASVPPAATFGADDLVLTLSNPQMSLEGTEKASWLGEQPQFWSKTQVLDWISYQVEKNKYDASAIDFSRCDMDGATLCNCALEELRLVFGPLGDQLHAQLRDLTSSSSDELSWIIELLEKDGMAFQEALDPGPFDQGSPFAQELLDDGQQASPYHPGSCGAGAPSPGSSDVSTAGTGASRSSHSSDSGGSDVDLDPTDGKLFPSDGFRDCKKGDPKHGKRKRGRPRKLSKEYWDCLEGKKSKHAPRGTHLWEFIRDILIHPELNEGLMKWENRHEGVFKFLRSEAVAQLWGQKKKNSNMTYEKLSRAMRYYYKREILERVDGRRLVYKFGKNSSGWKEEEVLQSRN
# Summary of the method: as §1
# [9] = target: CRX (Homo sapiens, UniProt O43186 1-299); conditions: protein: recombinant; tags: N-terminal GST; dsDNA, one strand shown
# Chain of CRX (O43186 whole entry): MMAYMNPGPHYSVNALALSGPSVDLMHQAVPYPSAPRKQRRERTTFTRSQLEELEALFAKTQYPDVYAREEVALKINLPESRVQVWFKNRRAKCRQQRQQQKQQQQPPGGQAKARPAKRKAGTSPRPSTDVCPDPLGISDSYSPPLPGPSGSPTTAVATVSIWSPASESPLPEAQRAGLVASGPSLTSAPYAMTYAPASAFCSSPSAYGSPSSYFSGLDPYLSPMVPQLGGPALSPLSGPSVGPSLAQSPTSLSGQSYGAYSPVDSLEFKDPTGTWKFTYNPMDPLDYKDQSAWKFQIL
# Summary of the method: as §1
sequence,measurement,setting,value
AACTGC,binding signal,[1],"1.42 fold enrichment (6-mer frequency, TF over GST control)"
same,binding signal,[2],"1.38 fold enrichment (6-mer frequency, TF over GST control)"
same,binding signal,[3],"1.07 fold enrichment (6-mer frequency, TF over GST control)"
same,binding signal,[4],"1.49 fold enrichment (6-mer frequency, TF over GST control)"
same,binding signal,[5],"1.31 fold enrichment (6-mer frequency, TF over GST control)"
same,binding signal,[6],"1.33 fold enrichment (6-mer frequency, TF over GST control)"
same,binding signal,[7],"1.19 fold enrichment (6-mer frequency, TF over GST control)"
same,binding signal,[8],"1.32 fold enrichment (6-mer frequency, TF over GST control)"
same,binding signal,[9],"1.05 fold enrichment (6-mer frequency, TF over GST control)"

# Reference: publication PMC7862700, “An all-to-all approach to the identification of sequence-specific readers for epigenetic DNA modifications on cytosine”
